Only some compounds are listed: those with a hit (about 3.1% of all), similar ones and a draw of the others.
Vif-APOBEC3F blk = Vif-A3F binding inhibition; HeLa A3F-eYFP + Vif (tagged APOBEC3F with the HIV-1 protein that degrades it), YFP fluorescence increase; Potency, µM (top dose mostly 46.1 µM), inactives show at the top dose activity, negative = active; 390,000 tested, 0.2% active; AID 602313; note: potency is the fitted concentration of half-maximal effect; % of control where 0% means no effect; nearly all actives have a fitted effect of over 65% in size
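Fluorescence increase (Ex 488/Em 500-530) after overnight compound treatment at 37 deg C flags inhibition of Vif-driven A3F-eYFP loss in stable HeLa A3F-eYFP/Vif cells seeded overnight beforehand.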
Vif-APOBEC3G blk = blocks the Vif interaction with human APOBEC3G; Potency, µM (titrated, usually from 46.1 µM), for inactives: at the top dose activity, negative = active, usual class: inhibitors; Q9HC16; 410,000 tested, 0.076% active; HeLa A3G-eYFP + Vif (tagged APOBEC3G with the HIV-1 protein that degrades it), YFP fluorescence, overnight; note: potency is the fitted concentration of half-maximal effect; % is set by controls: 0 for no effect and ±100 for the full control effect; nearly all actives have a fitted effect of over 60% in size
Target sequence (Q9HC16 whole entry, looked up): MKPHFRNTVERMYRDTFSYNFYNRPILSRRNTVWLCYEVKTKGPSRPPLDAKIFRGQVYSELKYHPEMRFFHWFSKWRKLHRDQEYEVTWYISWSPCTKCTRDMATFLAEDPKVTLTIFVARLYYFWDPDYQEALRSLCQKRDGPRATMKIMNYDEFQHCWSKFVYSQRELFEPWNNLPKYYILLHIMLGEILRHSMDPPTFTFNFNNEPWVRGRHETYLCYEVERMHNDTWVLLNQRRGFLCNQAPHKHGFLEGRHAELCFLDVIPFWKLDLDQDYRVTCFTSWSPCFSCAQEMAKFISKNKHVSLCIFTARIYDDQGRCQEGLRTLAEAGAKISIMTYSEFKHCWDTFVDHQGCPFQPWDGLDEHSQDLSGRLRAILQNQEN
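Read-out is eYFP fluorescence (Ex 488/Em 500-530) from Vif-expressing HeLa A3G-eYFP cells; more signal means A3G escaped Vif-mediated degradation. Cells plated overnight, compound pinned in, incubated overnight at 37 deg C.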
VDR inh = vitamin D3 receptor (human) inhibition | VDR-SRC2-3 peptide fluorescence polarization, 2 h | Potency, µM, inactives show max response, negative = inhibition, actives largely listed as inhibitors | 400,000 tested, 0.93% active; note: potency is the fitted concentration of half-maximal effect; % is set by controls: 0 for no effect and ±100 for the full control effect
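After 23 nl compound addition and a short centrifugation, plates sat for 2 hours at ambient temperature; polarization of fluorescence then indicated loss of VDR binding to peptide SRC2-3.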
PLK1 PBD block = inhibitors of human PLK1 polo-box domain binding; P53350; Plk1 PBD binding of FITC phosphopeptide, fluorescence polarization; Potency, µM, inactives show max response, negative = inhibition, usual class: inhibitors; 360,000 tested, 2.8% active; AID 720504; note: potency is the fitted concentration of half-maximal effect; series mostly up to about 57 µM; % is set by controls: 0 for no effect and ±100 for the full control effect; nearly all actives have a fitted effect of over 65% in size
TSHR antag = blocks TSH signaling through the human TSH receptor; TSHR-expressing cells, TSH-stimulated cAMP HTRF, 2 h; hits give low values; P16473; activity change, negative = inhibition, % at 11.5 µM; 330,000 tested, 0.2% active;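 active = activity change below a set negative limit, meaning inhibition stronger than a set level, cut at about -70% in these data; inconclusive = activity change between two set negative limits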; note: % is set by controls: 0 for no effect and ±100 for the full control effect
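Inhibition of cAMP made by TSHR-expressing cells under TSH stimulation (4nM final, EC80; 2 h, 37 deg C) is quantified with a one-step lysis HTRF kit, anti-cAMP cryptate versus cAMP-d2.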
* = called active by the depositor; ? = inconclusive; nt = no result shown. Unless noted, calls come from the whole dose curve; as a rule, active = well fitted curve in the direction sought with a large enough effect; inconclusive = small, poorly fitted or top-dose-only effect, or another doubt; inactive = no such curve, though single readings can be large; an effect the other way counts as inactive or inconclusive.

SMILES	Vif-APOBEC3F blk	Vif-APOBEC3G blk	VDR inh	PLK1 PBD block	TSHR antag
Cc1ccsc1C(=O)NNC(=O)Nc1ccc(Cl)c(Cl)c1	0%	-5%	-16%	?	-7
CSCC[C@H](NC(=O)[C@H](CC(C)C)NC(=O)CNC(=O)[C@H](Cc1ccc(O)cc1)NC(=O)[C@H](Cc1ccccc1)NC(=O)[C@H](CCC(N)=O)NC(=O)[C@H](CCC(N)=O)NC(=O)[C@@H]1CCCN1C(=O)[C@H](CCCCN)NC(=O)[C@@H]1CCCN1C(=O)[C@@H](N)CCCN=C(N)N)C(N)=O	nt	nt	-11%	nt	nt
CCCC/C=C/[C@H](c1ccccc1)[C@H](CO)Cc1cnc2ccccc2c1	nt	-6%	2%	nt	nt
NCCCN(Cc1ccc(Cl)c(Cl)c1)c1ccc(Br)cn1	nt	nt	8%	nt	nt
Cc1sc2c(c1C)C(=O)NC(c1cccc(O)c1)N2 (configuration not stated)	nt	nt	nt	nt	-9
CCCCC/C=C\C\C=C/C=C/C=C/[C@@H](SC[C@H](N)C(=O)O)[C@@H](O)CCCC(=O)O	nt	nt	1%	nt	nt
CN(C)C1CCc2[nH]c3ccc(NC(=O)c4ccc(F)cc4)cc3c2C1 (configuration not stated)	nt	nt	6%	nt	nt
O=C(c1ccncc1)N1CCC2(CCN(Cc3nccs3)CC2)CC1	nt	nt	-5%	nt	nt
COc1ccc2c(c1)O[C@@H](c1ccc3c(c1)OCO3)[C@H](OC(=O)NCCOc1ccccc1)C2=O	nt	nt	-1%	nt	nt
O=C(Cn1nnc(-c2ccccc2)n1)N/N=C/c1cc([N+](=O)[O-])ccc1O	?	1%	-3%	-5%	6
CCOCC(=O)Nc1nnc(COc2ccc(Cl)cc2)s1	-10%	0%	79µM*	6.7µM*	-10
O=C(C#Cc1ccccc1)c1ccc([N+](=O)[O-])cc1	9%	-4%	14µM*	0.47µM*	-25
CC1Sc2ccc(S(=O)(=O)CCC(=O)N3CCc4ccccc43)cc2NC1=O (configuration not stated)	5%	-6%	-19%	30µM*	4
CCN(N=O)c1ccc(/C=C/c2ccnc3ccccc23)cc1	nt	-8%	nt	nt	nt
O=C(O)c1ccc(-n2cccc2/C=C2/NC(=O)N(c3ccccc3)C2=O)cc1	4%	-7%	-14%	19µM*	-6
Cc1cc(C(=O)N/N=C/c2cc(Br)cc(Br)c2OC(=O)c2cccc(F)c2)n[nH]1	-13%	-1%	4%	-13%	-10
CCCCCCCCCCCC(=O)OCC(O)C1OCC(O)C1O (configuration not stated)	nt	nt	5%	nt	nt
COc1ccc(OC)c(/C=C/c2ccc3ccccc3[n+]2C)c1	nt	1%	nt	nt	nt
COC(=O)c1cccnc1-n1c(=O)c2cccnc2n(CC(=O)Nc2ccccc2F)c1=O	1%	6%	-4%	nt	nt
Cc1ccc2c(c1)C(=O)C1(O)CCN(c3ccccc3)C1=N2 (configuration not stated)	nt	nt	-5%	nt	nt
Cc1nc2c3cc(F)ccc3n(Cc3ccccc3F)c2s1	-15%	?	50µM*	?	37
COc1ccc(C(=O)C(CN2CCCC2)c2ccccc2)cc1 (configuration not stated)	-3%	?	?	-10%	3
CCN1C/C(=C/c2ccc(N3CCOCC3)cc2)C(=O)/C(=C/c2ccc(N3CCOCC3)cc2)C1	25µM*	10µM*	?	-16%	-2
CCOC(=O)C1CCN(C(=O)CCc2nnc3ccc(N4CCC(C)CC4)nn23)CC1	3%	1%	?	24µM*	-15
O=C(CCn1cnc2ccccc21)N/N=C/c1ccccc1O	1%	-7%	-8%	8.4µM*	4
SMILES	Vif-APOBEC3F blk	Vif-APOBEC3G blk	VDR inh	PLK1 PBD block	TSHR antag
CC(C)(C)c1ccc(NC(=O)COC(=O)c2ccccc2OCC(=O)Nc2ccc(Br)cc2)cc1	nt	1%	nt	nt	nt
CC(C)c1ccc(C2c3[nH]c4ccccc4c3C[C@H]3C(=O)N(c4ccccc4C(=O)N4CCC[C@@H]4C(=O)O)C(=O)N23)cc1 (some centres not stated)	3%	3%	-1%	42µM*	-8
Cn1c(-c2nc(-c3ccccc3)cs2)nc2ccccc21	nt	nt	5%	nt	nt
O=C1OC(c2cccs2)=N/C1=C\c1ccc(-c2ccccc2Cl)o1	-15%	?	8%	-13%	-4
O=C(Nc1nc(-c2ccccc2)cs1)C1CCCN(S(=O)(=O)c2ccccc2)C1 (configuration not stated)	-1%	0%	-2%	-2%	-75*
Cc1oc(/N=C/c2cccc3ccccc23)c(C#N)c1C	-7%	2%	?	24µM*	-6
CN(C)CCOc1ccc2c(c1)C(=O)C(=Cc1ncc([N+](=O)[O-])n1C)C2	?	11µM*	nt	-19%	nt
COc1ccc(C)cc1NC(C)C(=O)c1c[nH]c2ccccc12 (configuration not stated)	nt	-3%	nt	nt	nt
CC(C)(C)n1ncc2c(=O)n(Cc3cccc(OC(F)(F)F)c3)cnc21	nt	2%	nt	nt	nt
COc1cc(/C=C2\SC(=S)N(CCCCC(=O)O)C2=O)ccc1OS(=O)(=O)c1ccc(C)cc1	-16%	-24%	?	30µM*	-1
Nc1cc(N)cc(N)c1	nt	2%	nt	nt	nt
CCCC(=O)N1CCN(c2ccc(NC(=O)c3cc4ccccc4o3)cc2Cl)CC1	-5%	-14%	15%	-4%	-87*
Cc1ccc(/C=N/n2c(C)nnc2C)o1	2%	-1%	?	21µM*	17
Fc1cccc(Cl)c1CNCc1cccnc1	13%	0%	11%	4%	-106*
Cc1cnc(NC(=O)COc2ccccc2)s1	nt	-10%	-1%	30µM*	-4
COc1ccccc1NS(=O)(=O)c1cc([N+](=O)[O-])ccc1N/N=C/c1c[nH]c2ccccc12	11µM*	11µM*	3%	13%	?
CCOC(=O)c1c(CN(CC)CC)n(-c2ccccc2)c2ccc(O)cc12	-2%	13µM*	-2%	9%	-2
CCC(CC)C1=NN2C(=N)/C(=C/c3ccc(OC(=O)c4ccco4)cc3)C(=O)N=C2S1	-18%	-8%	-22%	30µM*	-28
Cc1ccc(C2c3[nH]c4ccccc4c3C[C@H]3C(=O)N(c4ccccc4C(=O)N4CCC[C@H]4C(=O)O)C(=O)N23)cc1 (some centres not stated)	-4%	3%	-15%	?	-1
Fc1ccc(C(Nc2ccccn2)c2c[nH]c3ccccc23)cc1 (configuration not stated)	-1%	-15%	-16%	8.4µM*	-4
CCC(C)(C)C1CCc2c(sc(N)c2C(N)=O)C1 (configuration not stated)	7%	4%	?	0%	2
Cc1c(C(=O)N2CCOCC2)c(S(=O)(=O)Nc2ccccc2F)c(C)n1C	6%	5%	-1%	-3%	41
C=CCOC(=O)N[C@@H](CC(C)C)/C(C(=O)OC)=C(\C)NCc1ccccc1	nt	nt	-13%	nt	nt
COc1ccc(-n2nc(N)c(C(N)=O)n2)cc1	1%	-1%	-20%	19µM*	0
N#C/C(=C\c1ccc(-c2ccc(F)cc2F)o1)c1nc2ccccc2[nH]1	11µM*	11µM*	-4%	nt	nt
O=C(Cc1ccc(Cl)c(Cl)c1)NNC(=S)NCC1CCCO1 (configuration not stated)	0%	-1%	-12%	-29%	11
CC1=C/C(=C/N(C)c2ccccc2)C(=O)S1	-5%	-8%	?	27µM*	13

High-throughput results: PubChem, National Center for Advancing Translational Sciences (NCATS)
